Assay results: PubChem BioAssay AID1159580 (chemical genetic matrix, 2015)
The whole screen tested about 5,500 compounds, of which about 2,000 (36%) were called active. About 18% were inconclusive and are not listed. No stated cut-off is given here; in the data, active means normalized growth mostly below about 0.91 (no sharp cut-off); inconclusive means no clear call, values can overlap the other calls; inactive means mostly above about 0.92. This is one part of the list.

Assay: chemical genetic growth profiling, strain panel (AID 1159580);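 further: tested at 20 µM; growth read once vehicle control cultures reached saturation at 30 °C; 1 = growth at the plate median or of vehicle wells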
Details: growth OD
[1] = S. cerevisiae deletion strains, locus YDR150W, strain NUM1, stronger effect = lower value
[2] = S. cerevisiae deletion strains, locus YJR075W, strain HOC1, stronger effect = lower value
[3] = S. cerevisiae deletion strains, locus YMR263W, strain SAP30, stronger effect = lower value
[4] = S. cerevisiae deletion strains, locus YNL128W, strain TEP1, stronger effect = lower value
[5] = S. cerevisiae deletion strains, locus YNL153C, strain GIM3, stronger effect = lower value
[6] = S. cerevisiae deletion strains, locus YNL322C, strain KRE1, stronger effect = lower value

Measured: normalized growth

O=C(O)CCCCCC[C@H]1C(=O)NC(=O)N1CC[C@@H](O)C1CCCCC1
inactive: S. cerevisiae deletion strains, locus YAL040C, strain CLN3, stronger effect = lower value 0.969 | S. cerevisiae deletion strains, locus YCL061C, strain MRC1 (second series), stronger effect = lower value 0.985 | [1] 0.996 | S. cerevisiae deletion strains, locus YDR363W, strain ESC2, stronger effect = lower value 0.985 | S. cerevisiae deletion strains, locus YER002W, strain NOP16, stronger effect = lower value 0.936 | S. cerevisiae deletion strains, locus YGR229C, strain SMI1, stronger effect = lower value 0.999 | [2] 0.996 | [3] 0.993 | S. cerevisiae deletion strains, locus YMR307W, strain GAS1, stronger effect = lower value 1 | [4] 0.942 | [5] 0.971 | S. cerevisiae deletion strains, locus YNL175C, strain NOP13, stronger effect = lower value 0.987 | S. cerevisiae deletion strains, locus YNL197C, strain WHI3, stronger effect = lower value 0.962 | S. cerevisiae deletion strains, locus YNL224C, strain SQS1, stronger effect = lower value 0.982 | [6] 0.99 | S. cerevisiae deletion strains, locus YOR083W, strain WHI5 (second series), stronger effect = lower value 0.985

COc1ccccc1C1OC(=O)CC1C(=O)O (stereo not given)
inactive: S. cerevisiae deletion strains, locus YBR229C, strain ROT2, stronger effect = lower value 1.02 | S. cerevisiae deletion strains, locus YCL061C, strain MRC1, stronger effect = lower value 0.989 | S. cerevisiae deletion strains, locus YDL101C, strain DUN1, stronger effect = lower value 1 | S. cerevisiae deletion strains, locus YDL134C, strain PPH21, stronger effect = lower value 1.03 | [1] 0.947 | S. cerevisiae deletion strains, locus YEL061C, strain CIN8, stronger effect = lower value 1 | S. cerevisiae deletion strains, locus YGR078C, strain PAC10, stronger effect = lower value 0.987 | S. cerevisiae deletion strains, locus YHR030C, strain SLT2, stronger effect = lower value 0.963 | S. cerevisiae deletion strains, locus YHR087W, strain rtc3, stronger effect = lower value 1.03 | S. cerevisiae deletion strains, locus YJL187C, strain SWE1, stronger effect = lower value 1.01 | S. cerevisiae deletion strains, locus YJR043C, strain POL32, stronger effect = lower value 0.98 | [2] 0.986 | S. cerevisiae deletion strains, locus YLR039C, strain RIC1, stronger effect = lower value 1.02 | S. cerevisiae deletion strains, locus YLR058C, strain SHM2 (second series), stronger effect = lower value 1.01 | S. cerevisiae deletion strains, locus YLR085C, strain ARP6, stronger effect = lower value 1.02 | S. cerevisiae deletion strains, locus YLR262C, strain YPT6, stronger effect = lower value 1.02 | S. cerevisiae deletion strains, locus YML094W, strain GIM5, stronger effect = lower value 1.02 | S. cerevisiae deletion strains, locus YMR219W, strain ESC1, stronger effect = lower value 1.01 | [3] 0.968 | [4] 1.02 | [5] 1 | S. cerevisiae deletion strains, locus YNL298W, strain CLA4 (second series), stronger effect = lower value 0.998 | [6] 0.999 | S. cerevisiae deletion strains, locus YNR030W, strain Alg12, stronger effect = lower value 1.01 | S. cerevisiae deletion strains, locus YOL006C, strain TOP1, stronger effect = lower value 1.07 | S. cerevisiae deletion strains, locus YPL055C, strain LGE1, stronger effect = lower value 0.955 | S. cerevisiae deletion strains, locus YPL241C, strain CIN2, stronger effect = lower value 0.989 | S. cerevisiae deletion strains, locus YPR135W, strain CTF4, stronger effect = lower value 1.02 | S. cerevisiae strains, strain wild type, stronger effect = lower value 1.02
